# Hit rate of the full screen: of about 220,000 compounds, about 910 (0.41%) were called active. The list comes from a sample in which actives are over-represented; it also holds similar structures and randomly drawn compounds. Results with a measured potency or affinity are listed apart. Unmarked numbers belong to inactive results.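 How the source made its calls: active means primary inhibition above the hit cutoff, then over 50% inhibition at one or more dose response concentrations (cut at about 23% in these data, passing the limit was not always enough); inconclusive means conflicting primary data, or primary hits not chosen for dose response; inactive means low primary inhibition, or under 50% at every dose.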
# Biological target: Aminopeptidase N (Plasmodium falciparum (isolate 3D7)) (UniProt O96935)
# Sequence (O96935 whole entry, looked up): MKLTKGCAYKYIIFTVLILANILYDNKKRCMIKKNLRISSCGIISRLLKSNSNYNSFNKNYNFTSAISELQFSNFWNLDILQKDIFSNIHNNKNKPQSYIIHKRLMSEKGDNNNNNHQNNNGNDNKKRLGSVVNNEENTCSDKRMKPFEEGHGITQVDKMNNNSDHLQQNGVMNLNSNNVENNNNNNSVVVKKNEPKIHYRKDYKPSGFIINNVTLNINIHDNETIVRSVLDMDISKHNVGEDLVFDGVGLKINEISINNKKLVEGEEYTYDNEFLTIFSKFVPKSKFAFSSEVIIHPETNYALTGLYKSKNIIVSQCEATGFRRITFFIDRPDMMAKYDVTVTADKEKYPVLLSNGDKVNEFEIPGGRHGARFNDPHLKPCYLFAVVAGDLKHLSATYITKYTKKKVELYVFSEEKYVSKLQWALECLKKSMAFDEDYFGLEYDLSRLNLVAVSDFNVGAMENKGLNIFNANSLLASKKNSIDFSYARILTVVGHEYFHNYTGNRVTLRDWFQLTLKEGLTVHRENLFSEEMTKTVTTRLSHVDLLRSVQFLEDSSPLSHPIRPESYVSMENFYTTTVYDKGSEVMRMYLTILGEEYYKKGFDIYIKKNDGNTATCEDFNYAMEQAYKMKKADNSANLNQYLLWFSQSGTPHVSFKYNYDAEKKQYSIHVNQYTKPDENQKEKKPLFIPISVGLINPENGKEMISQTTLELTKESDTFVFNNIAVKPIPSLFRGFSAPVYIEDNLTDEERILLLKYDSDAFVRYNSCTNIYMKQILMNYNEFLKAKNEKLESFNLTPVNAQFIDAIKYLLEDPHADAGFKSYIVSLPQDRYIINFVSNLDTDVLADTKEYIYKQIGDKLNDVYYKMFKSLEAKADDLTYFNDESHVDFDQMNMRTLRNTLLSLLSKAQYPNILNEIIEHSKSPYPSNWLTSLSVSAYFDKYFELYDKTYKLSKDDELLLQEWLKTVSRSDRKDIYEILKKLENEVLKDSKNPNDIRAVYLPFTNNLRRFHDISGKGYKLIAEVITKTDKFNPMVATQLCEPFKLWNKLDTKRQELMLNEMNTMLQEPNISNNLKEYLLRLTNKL
# Test: P. falciparum M1AAP inhibitors, biochemical, fluorogenic H-Leu-NHMec substrate, 1536-well (AID 1445);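 further: plate controls were DMSO full reaction for no effect and no enzyme background for full effect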
# Settings: recombinant M1AAP, H-Leu-NHMec fluorogenic kinetic assay; at 30 µM, hits give high values unless noted
row,Compound,inhibition
1,COc1ccc(NC(=O)c2oc3ccccc3c2NC(=O)c2ccc3c(c2)OCO3)cc1,2.18%
2,COC(=O)C1=C(C(=O)OC)[C@@H]2N(Cc3ccccc3)c3ccccc3[C@@]23C[C@@H](C(=O)OC)N=C3N1,7.23%
3,COc1ccc(C2OC(=O)C(C)(C)C(=O)C2(C)C)cc1OC (centres undefined),-0.38%
4,CSc1nc(N(CCO)CCO)c2sc3nc(-c4ccco4)c4c(c3c2n1)CCC4,27.5% (active)
5,O=C(Nc1cc(C(F)(F)F)ccc1Cl)C(Sc1nnc(-c2cccs2)o1)c1ccccc1 (centres undefined),-4.08%
6,COc1ccccc1-c1c(C)oc2c(CN3CCN(C)CC3)c(O)ccc2c1=O,8.67%
7,OC(c1cccs1)c1nccc2ccccc12 (centres undefined),-3.89%
8,Cc1ccc(NC(=O)c2ccccc2NS(=O)(=O)c2ccc(F)cc2)cc1S(=O)(=O)N1CCCCC1,14.4%
9,CCN(CC(N)=O)S(=O)(=O)c1ccc(F)cc1,2.95%
10,COc1ccc(NS(=O)(=O)c2cccc(C(=O)N/N=C/c3ccc(O)cc3)c2)cc1,7.62%
11,CCCN(CC1CC1)C(=S)NC(=O)C1CC1,3.89%
12,COc1ccc(OC)c(C(=O)c2c(C)oc3cc([N+](=O)[O-])c(O)c([N+](=O)[O-])c23)c1,7.96%
13,Cc1ccccc1OCC(=O)NNC(=O)Nc1ccccc1,11.5%
14,COc1cc(OC)c(NS(=O)(=O)c2cc(C(=O)OC(C)C(=O)NC3CC3)c(Cl)cc2Cl)cc1Cl (centres undefined),10%
15,COc1cc(/C=C2/C(=N)N3C=CSC3=NC2=O)ccc1OCCCOc1cc(C)ccc1C,-5.49%
16,Cc1noc(NC(=O)c2cccc(C(F)(F)F)c2)c1Cl,1.44%
17,COc1ccc(OC)c(NC(=S)NCc2cccnc2)c1,4.71%
18,O=C(NN1C(=O)c2ccccc2NC1c1ccccn1)c1ccc(Br)cc1 (centres undefined),8.07%
19,CC1=CN2C(=N)/C(=C/c3ccco3)C(=O)N=C2S1,11%
20,Cc1ccc(N=Nc2c(C)[nH]n(-c3ccccc3)c2=O)c(C)c1,3.7%

row,Compound,inhibition
1,COc1ccc(C(=O)/C(C#N)=N/Nc2cccc([N+](=O)[O-])c2)cc1,12.4%
2,CCCCCCC(=O)N/N=C(\C)Cc1ccccc1,-0.14%
3,Cc1ccc(C(=O)NC(=S)Nc2ccc(CN3CCCCC3)cc2)c(C)c1,5.24%
4,CC(/C=C1\SC(=S)N(NC(=O)c2ccc(C)cc2)C1=O)=C\c1ccccc1,5.4%
5,COc1ccc(Cl)cc1NC(=O)CNc1ccccc1CN(C)C1CCCCC1,10.4%
6,CC(=O)Nc1cccc(C(=O)Nc2ccccc2C(=O)O)c1,-0.69%
7,Cc1cc(C)cc(-n2cccc2/C=C2/C(=N)N3C(=NC2=O)SN=C3S(C)(=O)=O)c1,18.4%
8,COc1ccc(C(C(=O)NC(C)(C)C)N(Cc2cccs2)C(=O)CCC(=O)Nc2cc(C)on2)cc1 (centres undefined),-3.34%
9,CCCN1C(=O)/C(=C/c2ccco2)SC1=Nc1ccc(OC)cc1,8.83%
10,CCc1nc2sc3c(c2c(=O)n1N)CC(C)(C)OC3,-0.3%
11,CC(=O)Nc1ccc(NS(=O)(=O)c2cc([N+](=O)[O-])ccc2C)cc1,2.22%
12,CCN(C1CCCCC1)S(=O)(=O)c1ccc(S(=O)(=O)N2CCN(CCC#N)CC2)cc1,-1.62%
13,CC1C(c2ccccc2)N(C)C(c2ccccc2)CC1(O)c1ccccc1 (centres undefined),16.7%
14,O=C(CN1CCOCC1)Nc1c(-c2ccccc2)c2cc(Br)ccc2[nH]c1=O,28.2% (active)
15,CCC(=O)N1CCN(C(=O)CC)C1c1ccccc1,1.3%
16,CC(=O)CCc1c(C)nc2ccc(C(=O)O)cc2c1Cl,11.9%
17,CC1CN(C(=O)c2cc(S(=O)(=O)N3CCCC3)c(Cl)cc2Cl)CC(C)O1 (centres undefined),-2.85%
18,Cc1ccc(S(=O)(=O)N2CCCC2C(=O)Nn2cnnc2)cc1 (centres undefined),-0.66%
19,CCCNc1ncccc1C(N)=O,-1.06%
20,CCCS(=O)(=O)N1CCCC(C(=O)c2cccc(Cl)c2)C1 (centres undefined),2.05%

row,Compound,inhibition
1,O=C(CN1CCC(NC(=O)c2ccccc2Cl)CC1)NCc1ccco1,12.1%
2,CCc1cccc(CC)c1NC(=S)NCCc1c(C)[nH]c2ccccc12,0.39%
3,CC(C)Cn1c(CN2C(=O)c3ccccc3C2=O)nc2ccccc2c1=O,-3.16%
4,C=C(Br)Cn1c(CCC)nc2ccccc21,-1.16%
5,Cc1cccc(-c2nc3ccccc3c(=O)n2NC(=O)c2cccnc2Cl)c1,8.24%
6,NS(=O)(=O)c1ccc(CCNC(=O)C2CCN(S(=O)(=O)c3ccc(Br)s3)CC2)cc1,2.64%
7,C/C(CC(=O)N1CCCC1)=N\NC(=O)c1cc2ccccc2cc1O,10.8%
8,C/C(CC(=O)Nc1ccccc1)=N\NC(=O)COc1ccc(C)cc1Br,2.81%
9,Cc1ccc(N2C(=O)[C@@H]3C(C(=O)CN4C(=O)c5ccccc5C4=O)=NN[C@@H]3C2=O)c(C)c1,4.06%
10,CCCOC(=O)c1c(-c2ccc(C)cc2C)csc1NC(=O)C1C2CCC(O2)C1C(=O)O (centres undefined),-4.77%
11,NNC(=O)c1ccc(O)cc1O,11.6%
12,CC(NC(=O)CN(C1CCCCC1)S(C)(=O)=O)c1ccccc1 (centres undefined),2.9%
13,COc1ccc(NC(=O)c2ccccc2NS(=O)(=O)c2ccc(C)cc2)c([N+](=O)[O-])c1,11.4%
14,COc1ccccc1NS(=O)(=O)c1ccc(Cl)c(NC(=O)CN2C(=O)c3ccccc3C2=O)c1,11.8%
15,CCC(=O)Nc1ccc(-n2nnnc2SCC(=O)NNC(=O)c2ccco2)cc1,4.76%
16,Cc1ccc(-n2nnnc2SCC(=O)Nc2ccccc2-c2ccccc2)cc1C,-2.36%
17,O=C1C(C2=NC(C(=O)O)C3C(=O)N(c4ccc(Cl)cc4)C(=O)C23)=C(O)c2ccccc21 (centres undefined),25.7% (active)
18,NC(=O)C1CCCN(C(=S)Nc2ccccc2)C1 (centres undefined),0.97%
19,CNC(=S)N/N=C/c1ccc(-c2ccc(Cl)c([N+](=O)[O-])c2)o1,3.04%
